Assay outcomes (PubChem BioAssay)
CYP2C9 act: human CYP2C9 activators, primary screen, biochemical, luminescence | recombinant CYP2C9, luciferin-H conversion; active compounds read high; factor 1 = untreated enzyme, 0 = blocked | actives 1.4% (n = 96,000) | Cytochrome P450 2C9 (Homo sapiens), P11712 | activation factor at 5 µM;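 active = activation factor of 2 or more for CYP2C9 at a 5 µM dose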
Target sequence (P11712 whole entry, looked up): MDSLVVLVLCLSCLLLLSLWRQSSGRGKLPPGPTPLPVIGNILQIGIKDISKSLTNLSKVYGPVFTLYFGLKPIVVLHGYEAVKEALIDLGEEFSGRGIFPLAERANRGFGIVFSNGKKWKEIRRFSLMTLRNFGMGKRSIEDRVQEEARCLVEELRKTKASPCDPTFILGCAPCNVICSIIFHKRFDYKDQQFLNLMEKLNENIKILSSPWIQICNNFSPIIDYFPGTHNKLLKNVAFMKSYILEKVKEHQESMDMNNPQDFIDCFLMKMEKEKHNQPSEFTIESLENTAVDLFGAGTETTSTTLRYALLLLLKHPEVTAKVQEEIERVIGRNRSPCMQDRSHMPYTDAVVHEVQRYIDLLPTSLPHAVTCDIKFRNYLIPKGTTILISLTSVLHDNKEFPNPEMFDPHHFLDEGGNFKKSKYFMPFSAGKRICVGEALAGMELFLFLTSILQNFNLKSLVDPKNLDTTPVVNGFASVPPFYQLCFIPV
PostGolgi ctrl: growth inhibition of yeast control strain, primary screen, counter-screen for post-Golgi transport modulator project | efflux-deficient yeast background strain, growth absorbance A615, 16 h | inhibition, % at 10 µM | actives 5% (n = 98,000) | AID 738, 2007
CYP2C19 activ: human CYP2C19 activators, primary screen, biochemical, luminescence. recombinant CYP2C19, luciferin-H EGE luminescence; active compounds read high; 0 = fully inhibited enzyme, 1 = untreated enzyme. Cytochrome P450 2C19 (Homo sapiens), P33261. activation factor at 5 µM. 96,000 tested, under 10 active. AID 1025, 2008;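 active = activation factor of at least 2 at 5 µM in the primary screen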
PostGolgi yeast: phenotypic screen on post-Golgi transport, primary screen. inhibition, % at 10 µM. actives 0.9% (n = 98,000). AID 739, 2007. post-Golgi transport phenotypic cell assay;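 note: yeast cells grown in 1536-well plates; yeast grown about 18 h at 30C before absorbance read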
CYP2C19 inhib: blockers of cytochrome P450 2C19 activity – biochemical, luminescence, ADME assay, primary screen; actives 21% (n = 96,000); P33261; inhibition, % at 5 µM; CYP2C19 Supersomes, luciferin-H EGE luminescence, 30 min;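 active = CYP2C19 inhibition above a set limit at 5 µM in the primary screen, cut at about 50% in these data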
CYP2C9 inhib: blockers of cytochrome P450 2C9 activity – biochemical, luminescence, ADME assay, primary screen. P11712. actives 20% (n = 96,000). inhibition, % at 5 µM. CYP2C9 Supersomes, luciferin-H conversion;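 active = blocking of liver enzyme CYP2C9 beyond about 50% at 5 µM, limit read from the data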
Numbers stand for hits; 0 = inactive; - = no result given. Not all results are given here. Cut-off read from the data, not from the text of the source, unless noted: active = inhibition above about 30%; inactive = the rest.

SMILES	CYP2C9 act	PostGolgi ctrl	CYP2C19 activ	PostGolgi yeast	CYP2C19 inhib	CYP2C9 inhib
CCOC(=O)c1ccc(NC(=O)CC2Sc3ncnn3C2=O)cc1 (centres undefined)	0	0	0	0	0	0
CCCCCC(=O)Nc1ccc(N2CCN(C(=O)CCC)CC2)cc1	0	0	0	0	0	0
O=C(NCC1CCCO1)c1onc(CSc2ccccc2)c1C(=O)O (centres undefined)	0	0	0	0	0	0
COc1ccc(NC(=O)C(C)Sc2ccccc2)cc1 (centres undefined)	0	0	0	0	51	64
CCCn1c(SCC(=O)OCc2ccccc2)nc2c1c(=O)n(C)c(=O)n2C	0	0	0	0	0	0
Cc1ccc(S(=O)(=O)N2CCCC2C(=O)Nc2ccc(O)cc2)cc1 (centres undefined)	0	0	0	0	0	0
CCC(=O)N1CCN(c2nc3ccccc3s2)CC1	0	0	0	0	0	0
CC(=O)NC(CC(=O)Nc1ccc(S(=O)(=O)N2CCCC2)cc1)c1ccccc1 (centres undefined)	0	0	0	0	0	52.4
O=S(=O)(c1ccccc1)N1CCCC1c1nc2ccccc2s1 (centres undefined)	0	0	0	0	0	0
COc1cc(NC(=O)CN2C(=O)c3ccccc3S2(=O)=O)c(OC)cc1Cl	0	0	0	0	67	52
O=C(NCc1cccnc1)c1c(F)c(F)c(F)c(F)c1F	0	0	0	0	81	0
Cc1ccc(C)c(NC(=O)C(C)CC2COCCO2)c1 (centres undefined)	0	0	0	0	0	0
O=C(Cc1ccccc1)N/N=C/c1ccc([N+](=O)[O-])s1	0	0	0	0	0	0
Cn1c(Cn2c(=O)sc3ccccc32)nnc1SCC(=O)Nc1ccc(Cl)cc1	-	0	-	0	-	-
CC(=O)c1cccc(NC(=O)c2nccnc2C(=O)O)c1	0	0	0	0	0	0
COc1ccccc1CNC(=O)C[n+]1ccccc1	0	0	0	0	0	0
CS(=O)(=O)N(CC(O)Cn1c2ccccc2c2ccccc21)c1ccccc1 (centres undefined)	0	0	0	0	95.9	96.7
CCCCC(=O)NC1(C(F)(F)F)C(=O)N(CC(C)C)C2=C1C(=O)CC(C)(C)C2 (centres undefined)	0	31	0	0	0	0
COc1ccc(N2CCN(C(=O)c3ccc(NS(=O)(=O)c4ccccc4)cc3)CC2)cc1	-	0	-	0	-	-
Nc1nc(Cn2nnc(-c3ccccc3Cl)n2)nc(N2CCOCC2)n1	0	0	0	0	55	0
COCC(C)NCc1ccc(C)cc1C (centres undefined)	0	0	0	0	0	0
Nn1c(SCC(=O)N2CCOCC2)nnc1-c1ccco1	0	0	0	0	0	0
Cc1cc(C)n(-c2nc3ccccc3c(=O)n2OC2CCCCC2)n1	0	0	0	0	68.5	52.5
O=C(NCc1ccccc1)c1cccc(COc2ccccc2Cl)c1	0	0	0	0	0	0
CCOc1cc(C)c(S(=O)(=O)Nc2ccc(Cl)cn2)cc1C	0	58.0	0	0	78.2	94.9
SMILES	CYP2C9 act	PostGolgi ctrl	CYP2C19 activ	PostGolgi yeast	CYP2C19 inhib	CYP2C9 inhib
Cc1cccc(N(C(=O)c2csnn2)C(C(=O)NC(C)(C)C)c2cccs2)c1 (centres undefined)	0	0	0	0	0	0
Cc1ccc(CNC(=O)CCS(=O)(=O)c2cc(Br)cc3c2N(C(=O)C2CC2)CC3)o1	0	0	0	0	0	89
COc1ccccc1-n1cnnc1SCC(=O)N1CCN(S(=O)(=O)c2ccccc2)CC1	0	0	0	0	60.0	0
CCn1c(SCc2nc3cc(OC)c(OC)cc3c(=O)[nH]2)nnc1-c1ccncc1	0	0	0	0	0	0
CCN(c1ccccc1)S(=O)(=O)c1ccc(N)c(OC)c1	2.8	0	0	0	62	0
COc1ccc(OC)c(C2=NOC(C(=O)Nc3ccccc3SC)C2)c1 (centres undefined)	0	0	0	0	86.4	0
COc1ccc(Br)cc1-c1nc(C)c(C(C)=O)n1O	0	0	0	0	0	0
COc1ccc(CCNC(=O)CN(c2ccc(C)cc2)S(=O)(=O)c2c(C)noc2C)cc1OC	0	0	0	0	92	0
Cc1ccc(S(=O)(=O)NCCNC(=O)c2cc(OCC(F)(F)F)ccc2OCC(F)(F)F)cc1	0	0	0	0	0	0
